HPGD block: HPGD (human) dehydrogenase inhibition; purified HPGD, NADH fluorescence kinetic, PGE2 substrate; Potency, µM, without a hit: at the highest dose activity change, negative = inhibition, hits mostly inhibitors; AID 894; actives 4.3% (n = 150,000); also: % is scaled to controls: 0 for no effect and ±100 for the full control effect
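NADH formation kinetics: reaction with 30 uM PGE2 and 1 mM NAD+ (final), 20 nM enzyme, Tris-HCl pH 8 with Tween 20, after 15 min compound preincubation at room temperature. Fluorescence change, last versus first of five reads.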
HTT ATP protect: cytoprotection in Huntington HTT-Q103 PC12 cell model; actives 0.14% (n = 230,000); AID 1471; Potency, µM (doses to about 56.4 µM), for inactives: cytoprotection (ATP increase), actives largely listed as activators; PC12 HTT-Q103 induced, cytoprotection, ATP luminescence, 40 h; active = well fitted curve in the direction sought with a large enough effect; inconclusive = small, poorly fitted or top-dose-only effect, or another doubt; inactive = no such curve, though single readings can be large; an effect the other way counts as inactive or inconclusive; also: % of control where 0% means no effect; nearly all actives have a fitted effect of over 45% in size
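Compounds were screened for protection of PC12 cells against cell death after tebufenozide induction (100 nM final) of mutant Huntingtin exon 1 (Q103) fused to GFP.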
LMNA splice mod: LMNA splicing modulation. HeLa LMNA splicing GFP/RFP minigene ratio, 48 h. AID 1487. actives 0.01% (n = 200,000). Potency, µM (highest dose often 46.1 µM), for the others: top-dose ratio change, negative = inhibition, actives largely listed as inhibitors; active = well fitted inhibition curve with a large enough effect in the signal ratio, with a control signal flat, not every such curve was filed as active; inconclusive = small, poorly fitted or top-dose-only effect, or effect the other way, or a change in a side signal; the % refers to the signal ratio; also: % is scaled to controls: 0 for no effect and ±100 for the full control effect
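S3 HeLa cells stably expressing lamin A-EGFP splicing minigene plus DsRed2, 600 cells/well, 48 h compound exposure at 37C. Laser-scanning cytometry; analysed as GFP (500-530 nm)/RFP (575-640 nm) total intensity ratio; 0.5% DMSO vehicle.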
HTT aggregate: inhibitors of mutant huntingtin aggregate formation in PC12 cells; PC12 HttQ103-GFP aggregates, Acumen cytometry, 40 h; Potency, µM (top dose mostly 46.1 µM), without a hit: at the highest dose activity change, negative = inhibition, most hits filed as inhibitors; actives 1.1% (n = 220,000); AID 1688; active = well fitted curve in the direction sought with a large enough effect; inconclusive = small, poorly fitted or top-dose-only effect, or another doubt; inactive = no such curve, though single readings can be large; an effect the other way counts as inactive or inconclusive; also: % is scaled to controls: 0 for no effect and ±100 for the full control effect; nearly all actives have a fitted effect of over 60% in size
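Ecdysone-promoter PC12 model expressing HTT exon 1 Q103 fused to GFP, induced by tebufenozide at 100 nM final. Compounds titrated; aggregates sized 1–25 µm scored on a 488 nm laser cytometer.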
ALDH1A1 inh: ALDH1A1 (human) enzyme inhibition; P00352; Potency, µM (titrated, usually from 75.3 µM), without a hit: at the top dose activity, negative = inhibition, usual class: inhibitors; Purified ALDH1A1, NADH fluorescence, propionaldehyde substrate; actives 7.3% (n = 220,000);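 also: plate controls were no enzyme wells and a reference inhibitor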
KDM4E inh: inhibitors of human JMJD2E histone demethylase. B2RXH2. JMJD2E catalytic domain, FDH-coupled NADH fluorescence (FDH is formaldehyde dehydrogenase). Potency, µM (highest dose often 57.1 µM), for inactives: top-dose activity change, negative = inhibition, usual class: inhibitors. actives 1.6% (n = 230,000). AID 2147;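 also: 0% = wells with enzyme and -100% = buffer wells without enzyme; nearly all actives have a fitted effect of over 50% in size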
Target sequence (B2RXH2 1-337 limits assumed): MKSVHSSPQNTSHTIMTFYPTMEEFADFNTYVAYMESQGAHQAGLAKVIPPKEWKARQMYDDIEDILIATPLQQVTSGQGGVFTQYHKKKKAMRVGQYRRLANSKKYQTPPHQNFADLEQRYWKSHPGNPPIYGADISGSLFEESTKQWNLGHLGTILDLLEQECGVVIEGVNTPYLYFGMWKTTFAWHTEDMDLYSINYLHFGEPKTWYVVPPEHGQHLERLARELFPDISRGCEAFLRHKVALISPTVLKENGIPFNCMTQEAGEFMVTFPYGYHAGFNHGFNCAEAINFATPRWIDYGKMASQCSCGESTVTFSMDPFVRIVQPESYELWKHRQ
* hit, by the source's call; ? = inconclusive; / = no result given; [ ] = another dose, or the depositor's remark. This is a sample that favours compounds with a hit; in the whole collection about 9.2% have one here. Unless noted, calls follow the shape of the dose curve; as a rule, active = well fitted inhibition curve with a large enough effect (not every such curve was filed as active); inconclusive = small, poorly fitted or top-dose-only effect, or another doubt; inactive = no such curve, though single readings can be large or run the other way. Potency is read from the fitted curve at half-maximal effect.

SMILES | HPGD block | HTT ATP protect | LMNA splice mod | HTT aggregate | ALDH1A1 inh | KDM4E inh
Cc1c(C(c2ccc(N(C)C)cc2)c2c(C)n(C)n(-c3ccccc3)c2=O)c(=O)n(-c2ccccc2)n1C | / | -31% | / | -4% | 18µM* | -13%
CCOc1ccccc1NC(=S)NC(=O)CCCOc1ccc(Cl)cc1Cl | -23% | ? | ? | -2%[9.22 µM] | 11µM* | 3%
COC(=O)c1cnc(Oc2ccc(NC(=O)NC(=O)c3ccccc3Cl)cc2)cc1C(F)(F)F | / | -2%[10 µM] | / | -6%[9.22 µM] | 11% | -3%
Cn1cc(S(=O)(=O)N2CCCCC2)cc1C(=O)NCc1ccc(Cl)cc1 | / | / | 5%[46 µM] | / | / | /
CCOC(=O)C1=C(C)N=c2s/c(=C\c3cccn3C)c(=O)n2C1c1cccc(OC)c1OC (configuration not stated) | -15% | 4% | 4% | 6% | 6% | 0%
O=C1C2=C(Nc3ccccc3SC2c2ccco2)c2ccccc21 (configuration not stated) | -28% | 5% | 10% | 15% | 6.3µM* | ?
Cn1cnc(S(=O)(=O)N2CCC(C(=O)Nc3ccc(OC(F)(F)F)cc3)CC2)c1 | / | / | -2%[46 µM] | / | / | /
CC1(C)CC(=O)C(C=Nc2cc(C(=O)c3ccccc3)ccc2N)=C(O)C1 | / | -20% | ? | -4% | 11µM* | -3%
Cc1ccc(NNC(=O)c2cc(C(C)(C)C)nn2Cc2ccccc2)cc1 | / | 3%[10 µM] | / | 2%[9.22 µM] | 15µM* | 8%
Cc1[nH]n(-c2ccccc2)c(=O)c1N=O | / | / | 5%[46 µM] | 0.63µM* | -7% | -10%
CCn1c2ccccc2c2cc(C3C(C#N)=C(N)Oc4n[nH]c(COC)c43)ccc21 (configuration not stated) | ? | -36% | ? | 19% | 1.8µM* | 10µM*
C#C[C@]1(OC(C)=O)CC[C@H]2[C@@H]3CCC4=C/C(=N/O)CC[C@@H]4[C@H]3CC[C@@]21CC | / | -16% | / | -17% | / | /
CC1(C)CC(=O)C/C(=N\NC(=O)CCc2ccc(S(=O)(=O)N3CCOCC3)cc2)C1 | / | -4% | -16%[46 µM] | 7% | ? | -3%
COCCNC(=O)CSc1ncnc2sccc12 | 18µM* | -14% | 11% | 6% | -3% | -2%
O=C(CCc1ccccc1)NN1C(=O)C2C3C=CC(O3)C2C1=O (configuration not stated) | / | -42% | / | 4% | 14% | -10%
O=C(CN1CCCC1)Nc1ccccc1Cl | ? | 9% | 12% | -9%[9.22 µM] | 12% | 1%
CCOC(=O)C1=C(c2ccccc2)NC(=O)NC1c1ccc(OCC#N)c(OC)c1 (configuration not stated) | -11% | -6%[10 µM] | -2% | 10% | ? | -1%
Cc1ccccc1-c1cc(C(=O)Nc2sc(C(=O)OC(C)C)c(C)c2C#N)c2ccccc2n1 | 16µM* | -38% | ? | 4.5µM* | 8.9µM* | ?
O=C(c1ccc(Br)o1)N(Cc1ccccc1)Cc1ccccc1 | -18% | -32% | ? | -18% | 0.79µM* | -17%
O=S(=O)(c1ccccc1)c1cnc(-c2ccccc2)nc1N1CCCC1 | / | -10%[10 µM] | / | 15%[9.22 µM] | ? | -1%
Cc1ccc(-n2nnnc2Sc2ccc(S(=O)(=O)NCCN(C)C)cc2[N+](=O)[O-])cc1 | -22% | -52%[10 µM] | ? | 22µM* | ? | 1%
O=C(NCc1ccccc1)C1CCC1 | 20µM* | / | 7% | -4% | 20% | 6%
CCCCC(c1nnnn1Cc1ccco1)N1CCN(C(=O)c2ccco2)CC1 (configuration not stated) | 0% | -18%[10 µM] | -1% | -7% | 14µM* | 0%
CN(C)S(=O)(=O)c1ccc2c(c1)nc(CCC(=O)Nc1ccc(N3CCOCC3)cc1)n2C | / | -10%[10 µM] | / | 9% | -1% | -1%
CCOc1cc(/C=C2\SC(=S)N(Nc3ccccc3)C2=O)ccc1O | -13% | -60% | 2% | -1% | 11µM* | 4%
Cc1nc2sccn2c1-c1csc(NCc2ccccc2)n1 | -21% | -79% | 21% | 7.1µM* | 11µM* | -19%
